Experimental data: article PMC7862700, “An all-to-all approach to the identification of sequence-specific readers for epigenetic DNA modifications on cytosine”

Experiments:
Test in all cases: DAPPL (digital affinity profiling via proximity ligation, sequencing); 10 mM Tris-HCl pH 7.5, 50 mM NaCl, 1 mM DTT, 4% glycerol, room temperature, 30 min; GST-TFs on glutathione beads, 16-mer random dsDNA library, 0.1% formaldehyde crosslink after washing; high values mean tight binding
Conditions in all cases: protein: recombinant; tags: N-terminal GST; dsDNA, one strand shown
FLI1 = molecular target: T1, FLI1 (Homo sapiens, UniProt Q01543 1-452)
T1 sequence: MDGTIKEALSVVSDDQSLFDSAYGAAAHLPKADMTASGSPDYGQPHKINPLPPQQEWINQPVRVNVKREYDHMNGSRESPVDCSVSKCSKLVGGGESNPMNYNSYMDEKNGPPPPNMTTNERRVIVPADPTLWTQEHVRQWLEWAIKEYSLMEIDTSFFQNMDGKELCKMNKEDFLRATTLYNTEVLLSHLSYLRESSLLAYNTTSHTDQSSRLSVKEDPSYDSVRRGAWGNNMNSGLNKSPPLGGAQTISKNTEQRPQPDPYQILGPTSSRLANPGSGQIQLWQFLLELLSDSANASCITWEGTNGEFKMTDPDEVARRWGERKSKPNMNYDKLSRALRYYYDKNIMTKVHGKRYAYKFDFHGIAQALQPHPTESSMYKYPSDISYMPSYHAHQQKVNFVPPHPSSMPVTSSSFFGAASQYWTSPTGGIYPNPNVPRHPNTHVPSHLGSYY
Method in brief: (§1)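 Pools of DNA-barcoded human transcription factors, expressed in yeast as GST fusions on glutathione beads and combined with a tag-only sample, were incubated with 200 nmole of a 16-mer random double-stranded DNA library. Incubation took 30 min at room temperature in Tris/NaCl/DTT/glycerol buffer and was followed by washing, 0.1% formaldehyde crosslinking, proximity ligation (BsaI/T4 ligase, 1 h, 37 °C), PCR amplification and sequencing on an Illumina NextSeq500. Binding signal is the ratio of a hexamer's read frequency for a factor to its frequency for the tag-only sample.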

ELK1 = molecular target: T2, ELK1 (Homo sapiens, UniProt P19419 1-428)
T2 sequence: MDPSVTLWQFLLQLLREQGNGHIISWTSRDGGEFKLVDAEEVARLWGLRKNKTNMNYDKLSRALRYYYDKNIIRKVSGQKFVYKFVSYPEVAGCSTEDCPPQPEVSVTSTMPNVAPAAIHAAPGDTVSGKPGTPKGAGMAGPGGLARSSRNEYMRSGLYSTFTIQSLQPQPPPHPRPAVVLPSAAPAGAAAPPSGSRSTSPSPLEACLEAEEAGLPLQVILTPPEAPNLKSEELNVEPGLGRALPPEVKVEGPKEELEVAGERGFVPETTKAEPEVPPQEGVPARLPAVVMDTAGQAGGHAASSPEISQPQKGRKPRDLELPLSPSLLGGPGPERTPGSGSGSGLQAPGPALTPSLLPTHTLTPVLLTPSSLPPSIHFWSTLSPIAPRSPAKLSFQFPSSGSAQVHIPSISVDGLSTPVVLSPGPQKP
Method in brief: as §1

GABPA = molecular target: T3, GABPA (Homo sapiens, UniProt Q06546 1-454)
T3 sequence: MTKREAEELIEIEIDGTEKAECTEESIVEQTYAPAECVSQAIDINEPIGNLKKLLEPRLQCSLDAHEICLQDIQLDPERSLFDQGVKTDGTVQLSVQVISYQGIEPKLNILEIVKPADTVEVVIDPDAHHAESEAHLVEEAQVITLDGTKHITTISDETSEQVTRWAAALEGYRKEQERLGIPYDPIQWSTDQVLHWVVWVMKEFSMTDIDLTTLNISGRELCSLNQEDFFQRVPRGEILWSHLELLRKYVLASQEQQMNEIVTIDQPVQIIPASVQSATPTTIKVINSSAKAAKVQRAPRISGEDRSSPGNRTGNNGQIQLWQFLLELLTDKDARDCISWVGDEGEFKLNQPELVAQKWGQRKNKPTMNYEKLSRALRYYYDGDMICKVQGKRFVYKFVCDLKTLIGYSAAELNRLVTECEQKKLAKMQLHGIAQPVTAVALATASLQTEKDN
Method in brief: as §1

ERG = molecular target: T4, ERG (Homo sapiens, UniProt P11308 1-479)
T4 sequence: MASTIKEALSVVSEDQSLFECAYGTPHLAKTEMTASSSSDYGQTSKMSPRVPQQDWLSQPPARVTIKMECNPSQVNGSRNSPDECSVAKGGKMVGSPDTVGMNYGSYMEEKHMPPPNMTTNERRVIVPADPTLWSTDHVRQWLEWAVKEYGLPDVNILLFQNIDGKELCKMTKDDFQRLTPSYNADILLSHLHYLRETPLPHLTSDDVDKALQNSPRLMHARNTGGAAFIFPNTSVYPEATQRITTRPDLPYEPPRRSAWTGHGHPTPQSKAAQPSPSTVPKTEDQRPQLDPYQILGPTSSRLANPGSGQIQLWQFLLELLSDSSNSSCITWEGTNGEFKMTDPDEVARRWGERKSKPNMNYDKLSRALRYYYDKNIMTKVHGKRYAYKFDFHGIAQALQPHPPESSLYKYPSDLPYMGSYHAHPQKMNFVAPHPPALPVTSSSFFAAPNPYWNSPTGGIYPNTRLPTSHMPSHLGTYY
Method in brief: as §1

ELF1 = ELF1 (Homo sapiens, UniProt P32519 1-619)
Method in brief: as §1

EHF = molecular target: T5, EHF (Homo sapiens, UniProt Q9NZC4 1-300)
T5 sequence: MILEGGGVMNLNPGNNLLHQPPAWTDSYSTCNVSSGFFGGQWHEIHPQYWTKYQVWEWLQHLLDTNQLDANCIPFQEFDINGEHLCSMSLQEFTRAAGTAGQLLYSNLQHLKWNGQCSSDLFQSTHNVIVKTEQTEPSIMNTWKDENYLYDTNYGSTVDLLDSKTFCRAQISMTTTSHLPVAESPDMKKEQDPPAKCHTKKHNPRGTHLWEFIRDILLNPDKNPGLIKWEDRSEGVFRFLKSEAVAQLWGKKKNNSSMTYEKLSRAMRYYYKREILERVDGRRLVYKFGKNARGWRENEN
Method in brief: as §1

SPI1 = SPI1 (Homo sapiens, UniProt P17947 1-270)
Method in brief: as §1

SPIB = SPIB (Homo sapiens, UniProt Q01892 1-262)
Method in brief: as §1

ELK3 = molecular target: T6, ELK3 (Homo sapiens, UniProt P41970 1-407)
T6 sequence: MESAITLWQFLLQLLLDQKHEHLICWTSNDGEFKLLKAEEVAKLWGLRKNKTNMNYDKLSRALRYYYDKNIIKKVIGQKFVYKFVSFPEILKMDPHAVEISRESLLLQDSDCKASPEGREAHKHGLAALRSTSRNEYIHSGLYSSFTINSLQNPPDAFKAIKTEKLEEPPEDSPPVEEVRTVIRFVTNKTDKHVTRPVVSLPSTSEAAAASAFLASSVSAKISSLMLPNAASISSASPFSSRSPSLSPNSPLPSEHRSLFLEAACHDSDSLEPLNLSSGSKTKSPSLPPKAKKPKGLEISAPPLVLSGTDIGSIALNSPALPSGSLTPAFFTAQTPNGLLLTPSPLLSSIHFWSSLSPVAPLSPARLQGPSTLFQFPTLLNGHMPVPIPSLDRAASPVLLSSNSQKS
Method in brief: as §1

Sequence of SPIB (Q01892 whole entry): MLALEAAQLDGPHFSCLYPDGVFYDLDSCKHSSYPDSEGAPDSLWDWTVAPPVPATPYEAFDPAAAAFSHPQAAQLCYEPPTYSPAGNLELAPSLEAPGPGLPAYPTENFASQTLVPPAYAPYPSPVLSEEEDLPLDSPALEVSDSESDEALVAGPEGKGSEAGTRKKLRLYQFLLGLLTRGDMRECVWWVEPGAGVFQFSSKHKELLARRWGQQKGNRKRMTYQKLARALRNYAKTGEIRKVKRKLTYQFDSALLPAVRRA
Sequence of ELF1 (P32519 whole entry): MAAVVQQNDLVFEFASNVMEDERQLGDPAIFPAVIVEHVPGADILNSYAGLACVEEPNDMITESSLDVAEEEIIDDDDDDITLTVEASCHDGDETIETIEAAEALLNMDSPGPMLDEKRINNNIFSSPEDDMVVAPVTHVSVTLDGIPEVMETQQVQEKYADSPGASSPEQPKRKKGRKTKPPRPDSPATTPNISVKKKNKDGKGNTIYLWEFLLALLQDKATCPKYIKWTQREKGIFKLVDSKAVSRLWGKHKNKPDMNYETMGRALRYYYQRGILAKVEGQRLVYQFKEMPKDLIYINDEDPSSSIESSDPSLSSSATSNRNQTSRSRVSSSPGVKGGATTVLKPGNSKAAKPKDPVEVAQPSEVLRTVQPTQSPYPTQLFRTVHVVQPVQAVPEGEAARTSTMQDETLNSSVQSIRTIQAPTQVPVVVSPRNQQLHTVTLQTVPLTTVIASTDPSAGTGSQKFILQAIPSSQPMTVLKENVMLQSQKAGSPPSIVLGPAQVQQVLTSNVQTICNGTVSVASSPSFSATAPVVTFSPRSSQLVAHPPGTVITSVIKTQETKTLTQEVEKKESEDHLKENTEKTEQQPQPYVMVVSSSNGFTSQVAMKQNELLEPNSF

Sequence: CCTCAT
- binding signal (FLI1): 1.35 fold enrichment (6-mer frequency, TF over GST control)
- binding signal (ELK1): 1.3 fold enrichment (6-mer frequency, TF over GST control)
- binding signal (GABPA): 1.34 fold enrichment (6-mer frequency, TF over GST control)
- binding signal (ERG): 1.34 fold enrichment (6-mer frequency, TF over GST control)
- binding signal (ELF1): 1.35 fold enrichment (6-mer frequency, TF over GST control)
- binding signal (EHF): 1.39 fold enrichment (6-mer frequency, TF over GST control)
- binding signal (SPI1): 1.67 fold enrichment (6-mer frequency, TF over GST control)
- binding signal (SPIB): 1.33 fold enrichment (6-mer frequency, TF over GST control)
- binding signal (ELK3): 1.23 fold enrichment (6-mer frequency, TF over GST control)

Sequence: AAGCTA
- binding signal (FLI1): 1.16 fold enrichment (6-mer frequency, TF over GST control)
- binding signal (ELK1): 1.13 fold enrichment (6-mer frequency, TF over GST control)
- binding signal (GABPA): 1.08 fold enrichment (6-mer frequency, TF over GST control)
- binding signal (ERG): 1.13 fold enrichment (6-mer frequency, TF over GST control)
- binding signal (ELF1): 1.11 fold enrichment (6-mer frequency, TF over GST control)
- binding signal (EHF): 1.19 fold enrichment (6-mer frequency, TF over GST control)
- binding signal (SPI1): 1.04 fold enrichment (6-mer frequency, TF over GST control)
- binding signal (SPIB): 1.2 fold enrichment (6-mer frequency, TF over GST control)
- binding signal (ELK3): 1.21 fold enrichment (6-mer frequency, TF over GST control)

Sequence: CTCCTG
- binding signal (FLI1): 1.66 fold enrichment (6-mer frequency, TF over GST control)
- binding signal (ELK1): 1.69 fold enrichment (6-mer frequency, TF over GST control)
- binding signal (GABPA): 1.74 fold enrichment (6-mer frequency, TF over GST control)
- binding signal (ERG): 1.51 fold enrichment (6-mer frequency, TF over GST control)
- binding signal (ELF1): 1.65 fold enrichment (6-mer frequency, TF over GST control)
- binding signal (EHF): 1.33 fold enrichment (6-mer frequency, TF over GST control)
- binding signal (SPI1): 1.58 fold enrichment (6-mer frequency, TF over GST control)
- binding signal (SPIB): 1.7 fold enrichment (6-mer frequency, TF over GST control)
- binding signal (ELK3): 1.73 fold enrichment (6-mer frequency, TF over GST control)

Sequence: TTGTAG
- binding signal (FLI1): 1.13 fold enrichment (6-mer frequency, TF over GST control)
- binding signal (ELK1): 1.19 fold enrichment (6-mer frequency, TF over GST control)
- binding signal (GABPA): 1.12 fold enrichment (6-mer frequency, TF over GST control)
- binding signal (ERG): 1.12 fold enrichment (6-mer frequency, TF over GST control)
- binding signal (ELF1): 1.14 fold enrichment (6-mer frequency, TF over GST control)
- binding signal (EHF): 1.11 fold enrichment (6-mer frequency, TF over GST control)
- binding signal (SPI1): 1.07 fold enrichment (6-mer frequency, TF over GST control)
- binding signal (SPIB): 1.23 fold enrichment (6-mer frequency, TF over GST control)
- binding signal (ELK3): 1.2 fold enrichment (6-mer frequency, TF over GST control)

Sequence: ACTGTT
- binding signal (FLI1): 1.15 fold enrichment (6-mer frequency, TF over GST control)
- binding signal (ELK1): 1.03 fold enrichment (6-mer frequency, TF over GST control)
- binding signal (GABPA): 1.23 fold enrichment (6-mer frequency, TF over GST control)
- binding signal (ERG): 1.16 fold enrichment (6-mer frequency, TF over GST control)
- binding signal (ELF1): 1.11 fold enrichment (6-mer frequency, TF over GST control)
- binding signal (EHF): 1.13 fold enrichment (6-mer frequency, TF over GST control)
- binding signal (SPI1): 1.16 fold enrichment (6-mer frequency, TF over GST control)
- binding signal (SPIB): 1.15 fold enrichment (6-mer frequency, TF over GST control)
- binding signal (ELK3): 1.18 fold enrichment (6-mer frequency, TF over GST control)

Sequence: CTCCCT
- binding signal (FLI1): 1.61 fold enrichment (6-mer frequency, TF over GST control)
- binding signal (ELK1): 1.43 fold enrichment (6-mer frequency, TF over GST control)
- binding signal (GABPA): 1.54 fold enrichment (6-mer frequency, TF over GST control)
- binding signal (ERG): 1.62 fold enrichment (6-mer frequency, TF over GST control)
- binding signal (ELF1): 1.68 fold enrichment (6-mer frequency, TF over GST control)
- binding signal (EHF): 1.52 fold enrichment (6-mer frequency, TF over GST control)
- binding signal (SPI1): 1.49 fold enrichment (6-mer frequency, TF over GST control)
- binding signal (SPIB): 1.66 fold enrichment (6-mer frequency, TF over GST control)
- binding signal (ELK3): 1.5 fold enrichment (6-mer frequency, TF over GST control)

Sequence: GTTTCA
- binding signal (FLI1): 1.34 fold enrichment (6-mer frequency, TF over GST control)
- binding signal (ELK1): 1.27 fold enrichment (6-mer frequency, TF over GST control)
- binding signal (GABPA): 1.35 fold enrichment (6-mer frequency, TF over GST control)
- binding signal (ERG): 1.3 fold enrichment (6-mer frequency, TF over GST control)
- binding signal (ELF1): 1.4 fold enrichment (6-mer frequency, TF over GST control)
- binding signal (EHF): 1.3 fold enrichment (6-mer frequency, TF over GST control)
- binding signal (SPI1): 1.32 fold enrichment (6-mer frequency, TF over GST control)
- binding signal (SPIB): 1.24 fold enrichment (6-mer frequency, TF over GST control)
- binding signal (ELK3): 1.44 fold enrichment (6-mer frequency, TF over GST control)

Sequence: CCAACG
- binding signal (FLI1): 1.12 fold enrichment (6-mer frequency, TF over GST control)
- binding signal (ELK1): 1.15 fold enrichment (6-mer frequency, TF over GST control)
- binding signal (GABPA): 1.09 fold enrichment (6-mer frequency, TF over GST control)
- binding signal (ERG): 1.17 fold enrichment (6-mer frequency, TF over GST control)
- binding signal (ELF1): 1.2 fold enrichment (6-mer frequency, TF over GST control)
- binding signal (EHF): 1.11 fold enrichment (6-mer frequency, TF over GST control)
- binding signal (SPI1): 1.15 fold enrichment (6-mer frequency, TF over GST control)
- binding signal (SPIB): 1.07 fold enrichment (6-mer frequency, TF over GST control)
- binding signal (ELK3): 1 fold enrichment (6-mer frequency, TF over GST control)
